# FLuc modulator – firefly luciferase modulation, counter-screen for miR-21 project. P08659. purified FLuc, Km substrates, luminescence inhibition. Potency, µM (series often up to 57.5 µM), inactives show at the highest dose activity change, negative = inhibition, most hits filed as inhibitors. actives 6.9% (n = 360,000). AID 588342;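 further: plate controls were vehicle for no effect and reference inhibitor for full effect; nearly all actives have a fitted effect of over 55% in size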
# Target sequence (P08659 whole entry, looked up): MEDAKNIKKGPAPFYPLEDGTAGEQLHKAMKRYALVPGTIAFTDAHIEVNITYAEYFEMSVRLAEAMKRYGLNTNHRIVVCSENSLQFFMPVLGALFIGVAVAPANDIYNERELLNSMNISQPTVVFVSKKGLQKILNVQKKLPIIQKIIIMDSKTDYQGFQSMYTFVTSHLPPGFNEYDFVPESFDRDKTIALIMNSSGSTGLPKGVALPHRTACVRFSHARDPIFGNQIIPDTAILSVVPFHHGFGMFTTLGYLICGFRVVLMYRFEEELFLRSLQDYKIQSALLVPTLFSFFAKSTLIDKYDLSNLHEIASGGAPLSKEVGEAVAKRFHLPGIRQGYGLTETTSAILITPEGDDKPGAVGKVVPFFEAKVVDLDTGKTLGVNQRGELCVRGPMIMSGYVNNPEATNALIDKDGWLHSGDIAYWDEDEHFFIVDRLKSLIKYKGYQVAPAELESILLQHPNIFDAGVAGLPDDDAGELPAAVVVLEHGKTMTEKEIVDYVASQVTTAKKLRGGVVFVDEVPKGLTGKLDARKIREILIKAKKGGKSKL
#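 Biochemical qHTS of compounds, final roughly 60 µM downward over six points, against 10 nM purified firefly luciferase using Km concentrations of substrates (10 uM D-luciferin, 10 uM ATP) in Tris acetate pH 7.5 buffer; luminescence output.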
# NPC1 prom act – activators of NPC1 promoter; Huh7 NPC1 promoter luciferase reporter, 24 h; Potency, µM (highest dose often 9.22 µM), for inactives: top-dose activation, hits mostly activators; actives 2.4% (n = 320,000); AID 485313; further: % of control where 0% means no effect; nearly all actives have a fitted effect of over 60% in size
#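 Compounds in DMSO were transferred onto Huh7 NPC1-luciferase reporter cells pre-incubated 2 h; after 24 h at 37 °C, Amplite reagent was dispensed and luminescence recorded 10 min later.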
# uPA surface inh – cell surface uPA generation inhibition | cell surface uPA generation assay, qHTS | actives 0.31% (n = 330,000) | Potency, µM (highest dose often 38.3 µM), for the others: at the top dose activity change, negative = inhibition, usual class: inhibitors; active means well fitted inhibition curve with a large enough effect; inconclusive means small, poorly fitted or top-dose-only effect; inactive means no such curve, though single readings can be large or run the other way; tested in mouse RAW 264.7 cells; further: on the % scale 0 is the no-effect control and ±100 the full control effect; nearly all actives have a fitted effect of over 55% in size
# Rab9 promoter act – Rab9 promoter activation. Huh7 Rab9 promoter-luciferase reporter, luminescence, 24 h. actives 2.8% (n = 320,000). Potency, µM (titrated, usually from 9.22 µM), for inactives: at the highest dose activation, negative = inhibition, actives largely listed as activators; further: % of control where 0% means no effect; nearly all actives have a fitted effect of over 60% in size
#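 Huh7 cells stably carrying a Rab9 promoter-luciferase reporter, 1500 cells per well in OP-MEM I with 10% FBS, treated with compound 24 hours at 37C. Luciferase activity read by luminescence after 10 minutes with Amplite reagent.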
# SMN2 splice up – SMN2 splice variant enhancement | HEK293 SMN2-luciferase splicing reporter, luminescence, 30-36 h | Potency, µM (titrated, usually from 46.1 µM), inactives show top-dose activity change, positive = activation, most hits filed as activators | actives 2.8% (n = 210,000); further: % of control where 0% means no effect; nearly all actives have a fitted effect of over 55% in size
#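 qHTS luciferase splicing reporter: luminescence rises when SMN2 exon 7 is included in transfected HEK293 cells. Compound exposure lasted 30-36 h at 37C, with 4.5 mM final sodium butyrate as control, followed by a ONE-Glo read.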
# ELG1 genotoxic – induces genotoxicity in HEK293T cells with luciferase-tagged ELG1. HEK293T ELG1-luciferase reporter, luminescence, 16 h. Potency, µM (top dose mostly 46 µM), for the others: at the highest dose activity change, positive = activation, most hits filed as activators. actives 1.3% (n = 330,000); further: % of control where 0% means no effect; nearly all actives have a fitted effect of over 60% in size
#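 Reporter readout depends on ELG1 protein level, which increases with genetic stress. After 16 hr compound exposure at 37 °C, luciferase activity was quantified using ONE-Glo.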
# An asterisk follows results filed as active; ? = inconclusive; / = not tested or not shown. In the library only some 7.3% were active in any assay of this set; here they are far more common. Unless noted, the call rests on the fitted dose curve; in most records, active means well fitted curve in the direction sought with a large enough effect; inconclusive means small, poorly fitted or top-dose-only effect, or another doubt; inactive means no such curve, though single readings can be large; an effect the other way counts as inactive or inconclusive. Potency means the concentration at half of the fitted maximal effect.
SMILES,FLuc modulator,NPC1 prom act,uPA surface inh,Rab9 promoter act,SMN2 splice up,ELG1 genotoxic
CSCCOC(=O)COc1ccc(/C=N/NC(=O)c2nn(C)cc2Cl)cc1,13.5µM*,-4.8%,-0.9%,-7.2%,-21.7%,3.3%
CCOC(=O)C1=NNC(C(=O)c2ccccc2)C1c1ccc(Cl)cc1 (centres undefined),26.9µM*,-4.1%,-1.2%,-3.0%,/,0.3%
COc1ccc(S(=O)(=O)N2CCCN(CC(=O)Nc3ccc(OC)cc3OC)CC2)cc1,-2.1%,/,/,/,-11.8%,/
Cc1ccnc(NC(=O)c2ccc([N+](=O)[O-])s2)c1,13.5µM*,3.16µM*,?,3.55µM*,/,?
Cc1cc(=O)n2nc(N(C)CC(=O)NCc3cccc(Br)c3)sc2n1,5.5%,/,/,/,16.4%,/
O=C(NCCc1ccccc1)c1cnc(Cl)c(Cl)c1,23.9µM*,18.9%,-7.3%,14.0%,/,13.3%
Cn1c(-c2cc3ccccc3oc2=O)nc2ccccc21,21.3µM*,4.47µM*,-18.3%,3.55µM*,/,?
COc1ccc(C(=O)NC(=O)Nc2ncccc2C)cc1,16.9µM*,?,-5.6%,3.55µM*,?,?
Cc1sc(NC(=O)c2ccco2)nc1-c1ccccc1,2.13µM*,3.55µM*,-2.3%,1.58µM*,4.47µM*,?
Cc1cc2nc(N3CCN(C(=O)c4ccco4)CC3)sc2cc1C,6.01µM*,2.51µM*,5.1%,0.794µM*,/,19.4%
COc1ccc(NC(=O)Nc2ccccc2C(N)=O)cc1OC,19µM*,/,-17.5%,/,-7.9%,/
CCCN(CCC)c1ccc(C2N=C(N)Nc3nc4ccccc4n32)cc1 (centres undefined),-2.2%,/,/,/,13.0%,/
Cc1nc2nc(-c3ccc(Cl)cc3)[nH]n2c(=O)c1C,6.01µM*,2.51µM*,/,2.24µM*,?,?
Cc1cc(C)c(C#N)c(SCc2nnc(-c3ccccc3[N+](=O)[O-])o2)n1,21.3µM*,1.41µM*,-7.3%,3.16µM*,1.12µM*,2.59µM*
COc1cc2c(cc1OC)/C(=C/C(=O)c1ccccc1)NCC2,-17.8%,21.8%,9.7%,-2.2%,/,11.9%
Cc1cc(C)n2nc(C(=O)Nc3nccs3)nc2n1,-17.0%,?,/,?,?,11.5%
O=C(Cc1cccs1)Nc1ccc(F)c(F)c1,-10.3%,-1.4%,2.1%,-1.4%,/,1.5%
CCCNC(=O)C1CCC(Cn2c(=O)c3sccc3n(CC(=O)NCc3ccccc3)c2=O)CC1 (centres undefined),-1.6%,/,/,/,/,/
O=C(Nc1cccc(O)c1)c1ccc(NC(=O)c2cccs2)cc1,15.1µM*,?,4.7%,5.1%,/,?
O=C(N/C=C\c1ccccc1)NCc1ccc(Cl)cc1,1.6%,2.1%,8.9%,-3.8%,0.2%,-2.7%
COc1cc2nc(CN(C)Cc3ccc(C(C)(C)C)cc3)[nH]c(=O)c2cc1OC,?,0.7%,3.55µM*,0.8%,13.6%,-3.0%
Fc1cccc(Cc2noc(CN3CCCCC3c3ccccn3)n2)c1 (centres undefined),23.9µM*,?,6.6%,?,/,?
CCCOc1ccc(C(=O)N(Cc2ccccc2Cl)C2CCS(=O)(=O)C2)cc1 (centres undefined),1.7%,/,/,/,-27.4%,/
Cc1nn(-c2ccccc2)c2c1N(CC(=O)NCc1ccc(N(C)C)cc1)C(=O)CS2,-9.4%,/,/,/,/,/
COc1cccc(CC(=O)Nc2ccc3nc(N4CCC(C)CC4)cc(C)c3c2)c1,-13.3%,/,/,/,-17.7%,/
Cc1ccc(N(CC(=O)Nc2ccc(F)cc2F)S(=O)(=O)c2cccs2)cc1,-16.6%,/,/,/,-10.8%,/
COc1ccc(C(=O)/C=C/c2ccc(OC)cc2OC)c(O)c1,3.01µM*,?,?,?,/,?
Cc1cc(C)c(C#N)c(SCC(=O)Nc2cc(C)on2)n1,/,/,-4.0%,/,/,18.3µM*
CCC(=O)Nc1ccccc1-c1nc2ccccc2n(CC(=O)Nc2ccccc2OC)c1=O,3.5%,/,/,/,/,/

# Screening results: PubChem BioAssay, National Center for Advancing Translational Sciences (NCATS)
